Screening results: PubChem BioAssay, several laboratories
eIF4E 4G PPI: eIF4E–eIF4G protein interaction inhibitors, primary screen, biochemical, uHTS, TR-FRET, eIF4GI fragment. Eukaryotic translation initiation factor 4E (Mus musculus) + Eukaryotic translation …. TR-FRET eIF4E-eIF4GI(517-606) binding, 2 h. inhibition, % at 21.7 µM. 220,000 tested, 0.37% active. AID 782, 2007;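 further: 0% = full FRET control wells and 100% = background wells lacking eIF4GI fragment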
SUMO HTRF inh: inhibitors of in vitro SUMOylation cascade, primary screen, biochemical, HTRF, uHTS; SUMO-conjugating enzyme UBC9 (Homo sapiens), P63279; HTRF SUMOylation assay, SAE1/SAE2 + UBC9; inhibition, % at 35 µM; 290,000 tested, 0.36% active; in the data active means inhibition above about 50%, passing the limit was not always enough; inconclusive means no clear call, values can overlap the other calls
Target sequence (P63279 whole entry, looked up): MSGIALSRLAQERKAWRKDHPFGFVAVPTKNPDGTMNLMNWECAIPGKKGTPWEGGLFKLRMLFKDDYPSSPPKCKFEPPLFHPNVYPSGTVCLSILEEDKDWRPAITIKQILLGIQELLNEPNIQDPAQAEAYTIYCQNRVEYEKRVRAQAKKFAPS
NCF1 inh: p47phox/p22phox peptide binding inhibitors, primary screen, biochemical, uHTS, NADPH oxidase regulatory subunit. Neutrophil cytosol factor 1 (Homo sapiens), P14598. fluorescence polarization, 2 h. inhibition, % at 24.7 µM. 220,000 tested, 0.53% active;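 further: 0% = p47phox with labelled peptide and 100% = labelled peptide alone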
Target sequence (P14598 whole entry, looked up): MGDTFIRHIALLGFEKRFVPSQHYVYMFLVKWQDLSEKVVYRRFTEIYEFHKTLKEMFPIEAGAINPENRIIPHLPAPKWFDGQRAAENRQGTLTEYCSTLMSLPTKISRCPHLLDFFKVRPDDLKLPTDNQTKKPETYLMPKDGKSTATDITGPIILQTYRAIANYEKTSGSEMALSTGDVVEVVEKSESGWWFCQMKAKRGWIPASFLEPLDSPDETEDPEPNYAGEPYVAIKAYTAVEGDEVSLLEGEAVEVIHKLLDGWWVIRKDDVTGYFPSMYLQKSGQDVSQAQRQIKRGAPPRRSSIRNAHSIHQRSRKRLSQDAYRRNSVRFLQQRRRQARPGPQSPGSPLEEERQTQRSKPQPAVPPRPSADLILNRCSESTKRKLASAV
14-3-3 Bad inh: inhibitors of 14-3-3 zeta/Bad binding, primary screen, biochemical, TR-FRET, bovine 14-3-3 zeta; inhibition, % at 21.7 µM; 220,000 tested, 0.71% active; TR-FRET 14-3-3zeta/Dy647-pBad peptide displacement, 1 h; 14-3-3 protein zeta/delta (Bos taurus), P63103; AID 781, 2007;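 active means inhibition above about 70%, limit read from the data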;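 further: 0% = full 14-3-3 plus peptide FRET controls and 100% = background without 14-3-3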
An asterisk follows results filed as active; [ ] = remark or other dose. Hits are enriched below; roughly 1.3% of the tested compounds scored in any of these assays.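 How the source made its calls, unless noted: active means inhibition above about 30% (limit read from the data); inactive means the rest.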

CN1CCc2nc3sc(C(=O)C45CC6CC(CC(C6)C4)C5)c(N)c3cc2C1 was read as eIF4E 4G PPI -142, SUMO HTRF inh -19, NCF1 inh 48* and 14-3-3 Bad inh 81*[fluorescence artefact?].
Cc1nc(-c2ccccc2)cn(O)c1=O was read as eIF4E 4G PPI 1, SUMO HTRF inh 30, NCF1 inh 0 and 14-3-3 Bad inh 72*.
`COc1cc(NS(=O)(=O)c2ccc(NC(=S)NC(=O)c3sc4ccccc4c3Cl)cc2)nc(OC)n1` gave eIF4E 4G PPI -3, SUMO HTRF inh 1, NCF1 inh -45 and 14-3-3 Bad inh -5.
For CN(C)c1cccc2c(S(=O)(=O)N3CCCC3)cccc12 the results were SUMO HTRF inh 51*.
`O=C(O)COc1ccc(S(=O)(=O)c2ccc(OCC(=O)O)cc2)cc1` gave eIF4E 4G PPI 4, SUMO HTRF inh 25, NCF1 inh 35* and 14-3-3 Bad inh 15.
For Cc1ccc(S(=O)(=O)N(C)C)cc1NC(=S)Nc1cccc2ccccc12 the results were SUMO HTRF inh 92*.
Cc1[nH]c2ccccc2c1C(=O)C(=O)N1CCN(c2ccccc2)CC1 was read as SUMO HTRF inh -2.
O=C1/C(=C/c2ccco2)SC(=S)N1c1cccnc1 was read as eIF4E 4G PPI 55*, SUMO HTRF inh 84*, NCF1 inh -2 and 14-3-3 Bad inh 85*.
Screening [O-][N+]1=c2ccc(Nc3ccccc3)cc2=NC12CCCCC2 returned eIF4E 4G PPI 3, SUMO HTRF inh 79*, NCF1 inh -2 and 14-3-3 Bad inh -16.
Screening C=CCc1ccccc1OCC(O)CN(C(C)C)C(C)C (configuration not stated) returned eIF4E 4G PPI 6, SUMO HTRF inh 4, NCF1 inh 1 and 14-3-3 Bad inh 71*.
`CCOc1cc(CNCc2ccncc2)cc(Br)c1OCc1ccc(F)cc1` gave eIF4E 4G PPI -7, SUMO HTRF inh 16, NCF1 inh -10 and 14-3-3 Bad inh 61.
For Cc1ccc(NC(=O)CN2C(=O)S/C(=C\c3ccc(-c4cccc(C(=O)O)c4C)o3)C2=O)cc1C the results were eIF4E 4G PPI 58*, NCF1 inh -56 and 14-3-3 Bad inh 87*.
For O=C(CCCN1C(=O)/C(=C/c2ccco2)SC1=S)Nc1cccc(C(=O)O)c1 the results were eIF4E 4G PPI 3, SUMO HTRF inh 64*, NCF1 inh -36 and 14-3-3 Bad inh 6.
Screening COc1cc(/C=N/NC(=O)c2cc(-c3ccc4c(c3)OCO4)n[nH]2)ccc1O returned eIF4E 4G PPI 0, SUMO HTRF inh -9, NCF1 inh 0 and 14-3-3 Bad inh 2.
Screening CCn1c(SCC(=O)Nc2ccc(C(C)=O)cc2)nc2nc3c(cc2c1=O)CCCC3 returned eIF4E 4G PPI 51*, SUMO HTRF inh 3, NCF1 inh 7 and 14-3-3 Bad inh 42.
`COC(=O)c1sc(NC(=O)c2c(OC)cccc2OC)c(C#N)c1C` gave eIF4E 4G PPI 2, SUMO HTRF inh 10, NCF1 inh -29 and 14-3-3 Bad inh -9.
For COc1ccc(C2NCCc3c2[nH]c2ccccc32)cc1CSc1nc2ccccc2s1 (configuration not stated) the results were eIF4E 4G PPI 18, SUMO HTRF inh -12, NCF1 inh 58* and 14-3-3 Bad inh 69.
`C=CCNC(=S)Nc1ccc2nsnc2c1` gave eIF4E 4G PPI 1, SUMO HTRF inh 99*, NCF1 inh -8 and 14-3-3 Bad inh 14.
`COc1ccc(OCCSc2nnc(Cc3cccc4ccccc34)n2N)cc1` gave eIF4E 4G PPI -2, SUMO HTRF inh -23, NCF1 inh -9 and 14-3-3 Bad inh -1.
O=C1/C(=C\c2ccc(C(F)(F)F)cc2)CSc2sccc21 was read as eIF4E 4G PPI -1, SUMO HTRF inh -3, NCF1 inh -8 and 14-3-3 Bad inh -7.
Screening CCOc1ccc(NC(=S)Nc2cccc3ccccc23)cc1 returned SUMO HTRF inh 94.
Screening O=C(N=Nc1c(O)[nH]c2ccc(Br)cc12)c1cc(-c2cccs2)nc2ccccc12 returned eIF4E 4G PPI 12, SUMO HTRF inh 19, NCF1 inh 60* and 14-3-3 Bad inh 86*.
Screening CCCCCCNC(=O)N[C@H](C(=O)NCCC[C@H]1CN2C(=NC[C@H]2C)N1CCC(c1ccccc1)c1ccccc1)C(C)O (some centres not stated) returned eIF4E 4G PPI 53*, SUMO HTRF inh -30, NCF1 inh 87* and 14-3-3 Bad inh 1.
`C[N+]1([O-])[C@@H]2Cc3cc4c(cc3[C@@H]1Cc1cc3c(cc12)OCO3)OCO4` (some centres not stated) gave eIF4E 4G PPI -2, SUMO HTRF inh -23, NCF1 inh 1 and 14-3-3 Bad inh -9.
`Oc1ccc(C[C@@H]2CNC(=S)N2CCCCC2CCCCC2)cc1` gave eIF4E 4G PPI 0, SUMO HTRF inh -15, NCF1 inh -30 and 14-3-3 Bad inh -4.
Screening CCCn1c(SCC(=O)Nc2nnc(C)s2)nnc1-c1ccoc1C returned eIF4E 4G PPI -2, SUMO HTRF inh 24, NCF1 inh -18 and 14-3-3 Bad inh 4.
For COc1cccc(C(C[N+](=O)[O-])c2c(C)[nH]n(-c3ccccc3)c2=O)c1 (configuration not stated) the results were SUMO HTRF inh 97*.
Screening CC(C)CN(CCCNC(=O)CN1C(=O)COc2ccc(S(=O)(=O)N3CCOCC3)cc21)CC(C)C returned SUMO HTRF inh 11.
For O=C(NCc1ccco1)/C(=C\c1cccnc1)NC(=O)c1ccccc1F the results were eIF4E 4G PPI 0, SUMO HTRF inh 29, NCF1 inh -13 and 14-3-3 Bad inh 2.
Screening O=C(Nc1ccccc1N1CCCC1)c1cccc(-c2cc3ccccc3oc2=O)c1 returned eIF4E 4G PPI 0, SUMO HTRF inh 11, NCF1 inh -27 and 14-3-3 Bad inh 9.
N=C1C(c2nc(-c3ccc(Cl)cc3)cs2)=C(O)CN1NC(=O)c1ccc(O)cc1 was read as eIF4E 4G PPI -11, SUMO HTRF inh 16, NCF1 inh -82 and 14-3-3 Bad inh 77*.
C#CCOCCOCCOCCNc1nc(N2CCN(C(=O)[C@H](CCCCN)n3cc([C@@H](N)CC(C)C)nn3)CC2)nc(N2CCN(C(=O)[C@H](Cc3cc4ccccc4[nH]3)n3cc([C@@H](N)Cc4ccc(O)cc4)nn3)CC2)n1 was read as eIF4E 4G PPI 3, SUMO HTRF inh -1 and 14-3-3 Bad inh 30.
`CCCCc1nc2ccccc2c(NC(=O)CN(CC)CC)c1CCC` gave eIF4E 4G PPI 6, SUMO HTRF inh 14, NCF1 inh -2 and 14-3-3 Bad inh 74*.
Screening C[C@](N)(Cc1ccc(O)c(O)c1)C(=O)O returned eIF4E 4G PPI 8, SUMO HTRF inh 90*, NCF1 inh 0 and 14-3-3 Bad inh 0.
`CCc1cc2cc3c(cc2nc1SCC(=O)Nc1cc(C)on1)OCO3` gave eIF4E 4G PPI -56, SUMO HTRF inh 18, NCF1 inh -4 and 14-3-3 Bad inh 82*.
Screening O=C(COC(=O)c1ccccc1)NCC1CCCO1 (configuration not stated) returned eIF4E 4G PPI -3, SUMO HTRF inh 15, NCF1 inh 8 and 14-3-3 Bad inh 2.
CCN1CCN(Cc2ccc(NC(=O)c3cc(NC(=O)c4nccnc4N)cc(OC)c3)cc2C(F)(F)F)CC1 was read as eIF4E 4G PPI -3, SUMO HTRF inh 7, NCF1 inh -40 and 14-3-3 Bad inh -4.
